Active and inactive are the calls of the source. Cut-off read from the data, not from the text of the source: active = log2 fold change growth below about -1.8; inactive = the rest.

This assay in a line: C. elegans growth inhibition, whole organism, log2 fold change (AID 1259336).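 Note: growth scored by imaging after five days at 20 °C.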 The note with it: anthelmintic screen, hits give low values.
Consider `CC(C)NCC(=O)Nc1cccc(C(=O)Nc2cccc(C(F)(F)F)c2)c1`, for which the log2 fold change growth is 0.0022 (inactive). In the case of `CNC1C(OC2C(OC3C(O)C(O)C(N=C(N)N)C(O)C3N=C(N)N)OC(C)C2(O)C=O)OC(CO)C(O)C1O` (centres undefined), the log2 fold change growth is -0.00587 (inactive).

Take `Cc1cc(NCCc2ccccc2)nc(/N=C(\N)Nc2ccc(Cl)cc2)n1`: the log2 fold change growth was 0.186 (inactive).

For `c1ccc(Oc2ccc(-c3cc(CN4CCOCC4)[nH]n3)cc2)cc1`, the log2 fold change growth was 0.284 (inactive). As to `CC(=O)N(CCN(C(=O)c1ccc(F)cc1)c1ccccc1)c1ccccc1`, the log2 fold change growth was 0.382 (inactive). With `COC(=O)c1c(NC(=O)c2c(F)c(F)c(F)c(F)c2F)sc2c1CCCCC2` the figure was 0.243 (inactive); with `C[C@H](C(N)=O)N1CCCC[C@@H]1c1ccc(OCc2cccc(F)c2)cc1`, -0.0568 (inactive); with `Nc1ncnc2c1ncn2[C@@H]1O[C@H](COS(=O)(=O)NC(=O)c2ccccc2O)[C@@H](O)[C@H]1O`, 0.353 (inactive).

Turning to `O=C(Nc1c(O)cccc1-c1nc2c(C(=O)O)cccc2o1)c1cc(-c2ccccc2)on1`, the log2 fold change growth is -0.772 (inactive). For the molecule `Cc1cc(C(=O)Nc2ccc(-c3ccccc3)cc2)no1`, the log2 fold change growth was -3.09 (active). With `COC(=O)c1c(NC(=O)c2cc3ccccc3oc2=O)sc2c1CCN(Cc1ccccc1)C2` the figure was -0.125 (inactive). With `CCCCN(CCCC)c1c(C#N)cc(S(=O)(=O)Nc2ccccc2)cc1C#N` the figure was -0.631 (inactive). With `CNC(=O)[C@@H]1Cc2c([nH]c3cc(Cl)ccc23)C2(CCN(CCc3ccccc3)CC2)N1` the figure was 0.551 (inactive); with `CC(=O)Nc1ccc(NC(=O)c2cc(-c3cc(Cl)ccc3O)n[nH]2)cc1`, 0.254 (inactive).

These data come from PubChem BioAssay AID1259336 (Sattelle Laboratory, UCL Respiratory, Division of Medicine, …, 2017).
